Compounds without any hit were thinned out: in the full panel of roughly 83,000, 20% have a hit.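 48-hour exposure, single concentration, 96-well plates; percent growth endpoint where 0 means no net growth. Active: below 10.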 A number with no mark means an inactive call. The source made the active and inactive calls.

Some test systems named below: NCI-H23 lung; NCI-H226 lung; NCI-H322M lung; HOP-62 NSCLC; NCI-H460 lung; HOP-92 NSCLC; NCI-H522 lung; A549/ATCC NSCLC; 786-0 renal; COLO 205 colon; DU-145 prostate; K-562 leukemia; MALME-3M melanoma; MDA-MB-231 breast; RXF 393 renal; SF-268 CNS; SF-295 CNS; SF-539 CNS; M14 melanoma.
What all share (test): NCI-60 one-dose screen, 48 h (100 = growth as untreated, 0 = no growth, -100 = all killed)
Settings in all cases: 10 µM unless noted

As for `CCN(CC)CCC(=O)c1cccc2ccccc12`, the growth with NCI-H23 lung was 95.3%; with NCI-H226 lung it was 104%; in the experiment with NCI-H322M lung, 103%; in the experiment with HOP-62 NSCLC it was 112%; in the experiment on NCI-H460 lung, 110%; with HOP-92 NSCLC, 99.4%. Further, the growth in the experiment on NCI-H522 lung is 9.95% (active); in the experiment with A549/ATCC NSCLC, 98.6%; in the experiment with 786-0 renal it was 102%; with COLO 205 colon, 124%; in the experiment on DU-145 prostate it was 108%; in the experiment on K-562 leukemia, 89.6%. The growth with MALME-3M melanoma was 98.6%; with MDA-MB-231 breast it was 94.8%; with RXF 393 renal, 102%; with SF-268 CNS it was 109%; with SF-295 CNS, 101%; with SF-539 CNS it was 92.4%. Also, the growth with M14 melanoma is 111%.

On to `CCCCn1c(=O)c(C2CNC(=O)c3ccccc3N2)cc2ccccc21` (configuration not stated), for which the growth is 95% in the experiment with NCI-H23 lung; 111% in the experiment on NCI-H226 lung; 111% with NCI-H322M lung; 91.8% in the experiment on HOP-62 NSCLC; 102% in the experiment on NCI-H460 lung; 95.2% with HOP-92 NSCLC. Also, the growth with NCI-H522 lung is 92.5%; with A549/ATCC NSCLC, 97.1%; with 786-0 renal it was 92.4%; with COLO 205 colon, 111%; in the experiment on DU-145 prostate, 108%; with K-562 leukemia, 99.3%. Besides, the growth with MALME-3M melanoma is 107%; with MDA-MB-231 breast, 77.5%; in the experiment with RXF 393 renal, 111%; with SF-268 CNS, 98.9%; in the experiment with SF-295 CNS, 96.8%; with SF-539 CNS, 89.9%. Besides, the growth with M14 melanoma was 107%.

Take `CCC#CC[C@H]1C/C=C2/C(=O)C=C[C@@H]2C/C=C\CCCC(=O)O1`: the growth in the experiment on NCI-H23 lung is 20.4%; with NCI-H226 lung it was -26.6% (active); with NCI-H322M lung, 45.4%; in the experiment on HOP-62 NSCLC, -3.46% (active); in the experiment with NCI-H460 lung, -38.1% (active); with HOP-92 NSCLC, -5.7% (active). Besides, the growth was -29% (active) in the experiment with NCI-H522 lung; 0.732% (active) in the experiment on A549/ATCC NSCLC; -37.9% (active) with 786-0 renal; -22.7% (active) in the experiment with COLO 205 colon; 9.38% (active) with DU-145 prostate; 2.38% (active) in the experiment with K-562 leukemia. Moreover, the growth was 1.52% (active) with MALME-3M melanoma; 16.1% with MDA-MB-231 breast; -65.4% (active) in the experiment on RXF 393 renal; 5.57% (active) in the experiment on SF-268 CNS; 4.47% (active) with SF-295 CNS; 8.07% (active) in the experiment with SF-539 CNS. In addition, in the experiment with M14 melanoma, the growth was 2.84% (active).

Take `C=C1C(=O)O[C@H]2[C@H]1CC/C(COC(=O)NCc1cc(OC)c(OC)c(OC)c1)=C\CC[C@@]1(C)O[C@@H]21`: the growth is 86.8% in the experiment on NCI-H23 lung; 76.2% with NCI-H226 lung; 99.5% in the experiment with NCI-H322M lung; 80.4% with HOP-62 NSCLC; 94% with NCI-H460 lung; 72.4% in the experiment on HOP-92 NSCLC. The growth with NCI-H522 lung was -42.6% (active); in the experiment with A549/ATCC NSCLC, 88.1%; in the experiment on 786-0 renal, 40.3%; in the experiment on COLO 205 colon, 17.6%; in the experiment with DU-145 prostate it was 43.3%; in the experiment on K-562 leukemia, 16.3%. Moreover, the growth in the experiment with MALME-3M melanoma is 101%; with MDA-MB-231 breast, 56.5%; in the experiment with RXF 393 renal, 60.4%; with SF-268 CNS, 68.5%; in the experiment with SF-295 CNS, 99.4%; in the experiment on SF-539 CNS, 65.1%. In the experiment on M14 melanoma, the growth is 49.9%.

As for `CNC(=O)c1cc(Oc2ccc3c(c2)sc2nc(-c4ccc(Cl)cc4)cn23)ccn1`, the growth in the experiment with NCI-H23 lung is 72.6%; in the experiment on NCI-H226 lung it was 38.9%; with NCI-H322M lung it was 92.9%; with HOP-62 NSCLC it was 62.5%; with NCI-H460 lung, 81.8%; in the experiment with HOP-92 NSCLC, 76.8%. Besides, the growth is 61.7% in the experiment on NCI-H522 lung; 79.4% with A549/ATCC NSCLC; 77.9% in the experiment with 786-0 renal; 114% with COLO 205 colon; 96.3% in the experiment on DU-145 prostate; 85.8% with K-562 leukemia. Besides, the growth is 72.7% in the experiment on MALME-3M melanoma; 77% with MDA-MB-231 breast; 83.5% with RXF 393 renal; 63.3% in the experiment with SF-268 CNS; 80.1% in the experiment on SF-295 CNS; 76% in the experiment with SF-539 CNS. Further, the growth with M14 melanoma is 94.7%.

In the case of `Cc1cc2c(C(C)C)c(O)c(O)c(C=NCCCCCCC(=O)O)c2c(O)c1-c1c(C)cc2c(C(C)C)c(O)c(O)c(C=NCCCCCCC(=O)O)c2c1O`, the growth in the experiment with NCI-H23 lung is 21.8%; in the experiment with NCI-H226 lung, 74.7%; in the experiment with NCI-H322M lung, 38.9%; with HOP-62 NSCLC, 39.3%; in the experiment with NCI-H460 lung it was 13.1%; with HOP-92 NSCLC it was 13.8%. The growth is 9.55% (active) in the experiment on NCI-H522 lung; 30.7% with A549/ATCC NSCLC; 38.2% in the experiment with 786-0 renal; 14.6% in the experiment on COLO 205 colon; 51.3% in the experiment with DU-145 prostate; 12.6% in the experiment with K-562 leukemia. The growth is 62.8% in the experiment with MALME-3M melanoma; 39.2% in the experiment on MDA-MB-231 breast; 34.2% in the experiment with RXF 393 renal; 36.2% in the experiment on SF-268 CNS; 11.9% in the experiment on SF-295 CNS; 23.1% with SF-539 CNS. The growth with M14 melanoma was 37%.

Take `CCCCCCCN(CCCCCCC)C(=N)c1ccc(OC)c2ccccc12`: the growth with NCI-H23 lung was -70.2% (active); with NCI-H226 lung, -73.1% (active); with NCI-H322M lung, -89% (active); in the experiment on HOP-62 NSCLC, -85.9% (active); with NCI-H460 lung, -92% (active); in the experiment on HOP-92 NSCLC, -86.6% (active). The growth in the experiment with NCI-H522 lung is -75.2% (active); in the experiment with A549/ATCC NSCLC it was -83.7% (active); with 786-0 renal it was -90.7% (active); with COLO 205 colon, -73% (active); with DU-145 prostate, -96.4% (active); in the experiment on K-562 leukemia, -47.9% (active). In addition, the growth was -72% (active) with MALME-3M melanoma; -77.2% (active) in the experiment with MDA-MB-231 breast; -94.5% (active) with RXF 393 renal; -91% (active) in the experiment on SF-268 CNS; -89.9% (active) in the experiment with SF-295 CNS; -88% (active) in the experiment on SF-539 CNS. For the same compound, the growth with M14 melanoma was -85.9% (active).

Turning to `CC(=O)N1Cc2ccccc2C(C)Cc2cc(Cl)ccc21` (configuration not stated), the growth is 106% in the experiment on NCI-H23 lung; 117% with NCI-H226 lung; 97.9% in the experiment on NCI-H322M lung; 102% with HOP-62 NSCLC; 105% in the experiment on NCI-H460 lung; 99.3% in the experiment with HOP-92 NSCLC. The growth in the experiment on NCI-H522 lung was 95.8%; with A549/ATCC NSCLC, 96.5%; in the experiment on 786-0 renal, 95.9%; with COLO 205 colon it was 117%; in the experiment with DU-145 prostate, 114%; with K-562 leukemia it was 102%. Also, the growth in the experiment on MALME-3M melanoma was 103%; in the experiment with MDA-MB-231 breast, 102%; in the experiment with RXF 393 renal, 124%; with SF-268 CNS it was 104%; in the experiment with SF-295 CNS it was 110%; in the experiment with SF-539 CNS it was 107%. The growth with M14 melanoma was 103%.

For the origin of these results see PubChem BioAssay (NCI).
